The values below come from PubChem BioAssay AID2384 (Southern Research Specialized Biocontainment Screening …, 2010).

About 1,100 (48%) of roughly 2,300 compounds were called active. How the calls were made is not given here. The set was probably picked from earlier hits. The list shows a part of the results. A call without a number means that no potency is given here. Potency and affinity values are given separately.

This test can be described thus: S. typhi counter-screen signal inhibition – fluorescence, 4 h, counter-screen for PhoP regulon inhibitor project, dose response (AID 2384). The conditions noted are these: S. typhi GFP reporter counter-screen; series mostly up to 150 µM. In general terms: Counterscreens check selectivity or assay interference.
The term inhibition denotes the drop in the measured response relative to a control, in per cent. Regarding `CCn1c(-c2ccncc2)n[nH]c1=S`, the inhibition entry is “inactive”. Then `O=C(OCCCN1C(=O)c2ccccc2C1=O)c1ccco1`, with “inactive”; and `OCC[C@H]1C[C@H](O)[C@@H](O)[C@@]2(Cc3ccccc3CO2)O1`, with “inactive”. Then `Cc1ccc(N(CC(=O)Nc2c(C)n(C)n(-c3ccccc3)c2=O)S(C)(=O)=O)cc1C`, with “inactive”. In the case of `Cc1nc2ccccc2nc1N/N=C/c1ccc(O)cc1O`, the inhibition entry is “inactive”.

`Oc1ccc(C=NC2CCCCC2)c(O)c1`: the inhibition result is “inactive”. Under `CCN(CCCNC(=O)c1cn(CC)c2ccc(S(=O)(=O)N(C)C)cc2c1=O)c1cccc(C)c1` stands “inactive”. Then `Clc1ccc(CONc2ncnc3nonc23)c(Cl)c1`, with “inactive”; and `COc1ccc(OC)c(C2=NO[C@@H]3C(=O)N(c4cc(Cl)ccc4OC)C(=O)[C@H]23)c1`, with “inactive”. Under `CC(C)(C)CC(=O)Nc1nnc(SCC(=O)N2CCCCC2)s1` stands “inactive”; under `Cc1cc(C)c(S(=O)(=O)Nc2ccccc2C(=O)OCC(=O)NCc2ccccc2)c(C)c1`, “inactive”; under `CC1Cc2ccccc2N1S(=O)(=O)c1cccc(C(=O)N2CC(=O)Nc3ccccc32)c1` (stereo not drawn), “inactive”.

Consider `Cn1c(-c2ccc(Cl)cc2)cnc1N`, for which the inhibition result is “inactive”. Then `O=[N+]([O-])c1ccc(-c2cnc(NO)nc2)cc1`, with “inactive”.

On to `CCC(O)CNc1nc(SC)nc2sc3c(c12)CCN(C)C3` (stereo not drawn), for which the inhibition result is “inactive”.

As to `c1ccc(CSc2ccc(-c3cccs3)nn2)nc1`, the inhibition entry is “inactive”. In the case of `COc1ccc(C(=O)C[n+]2cc(Br)cc3ccccc32)cc1[N+](=O)[O-]`, the inhibition result was “inactive”. Under `c1ccc2c(Nc3nnc(-c4ccncc4)s3)cccc2c1` stands “inactive”; under `O=C(N/N=C/c1cccnc1)c1ccc(F)cc1`, “inactive”. Under `Clc1ccc(N/N=C/c2cccs2)nn1` stands “inactive”; under `CC(/C=C\c1cccnc1)=C/C(=O)O`, “inactive”.

With `CSc1nnc(-c2cccc(NC(=S)NN)c2)o1`, the inhibition entry is “inactive”. Under `Cc1ccc2cc(CN(Cc3ccc(F)cc3)Cc3nnnn3C3CCCC3)c(=O)[nH]c2c1` stands “inactive”. As for `Nc1ccc(S(=O)(=O)c2ccc(N)cc2)cc1`, the inhibition result is “inactive”. Then `Cc1ccc(NC(=S)NCc2cccnc2)cc1`, with “inactive”; and `CCc1nnc(NC(=O)c2ccc(S(C)(=O)=O)cc2)s1`, with “inactive”.

In the case of `O=C(O)c1cnn2c1NC(c1cccs1)CC2C(F)(F)F` (stereo not drawn), the inhibition entry was “inactive”. In the case of `CCCn1c(SCc2ccc(Cl)cc2)nc2c1c(=O)[nH]c(=O)n2C`, the inhibition entry was “inactive”. Regarding `NS(=O)(=O)c1ccc(CCNC(=O)C(=O)C2C(=O)Nc3ccccc32)cc1` (stereo not drawn), the inhibition result is “inactive”. Under `NS(=O)(=O)c1ccc(CCNS(=O)(=O)c2cccc(C(=O)O)c2)cc1` stands “inactive”; under `COC(=O)C1=C(C)N(Cc2ccco2)C(=O)N[C@H]1c1ccc(Br)cc1`, “inactive”; under `COC(=O)C1=C(C)N(CC2CC2)C(=O)N[C@H]1c1ccc(Br)cc1`, “inactive”. Then `CC(C)CC(c1nnnn1Cc1ccco1)N1CCN(c2cccc(Cl)c2)CC1` (stereo not drawn), with “inactive”. For `CCCC(C(=O)NCC1CCCO1)N(Cc1ccco1)C(=O)CNS(=O)(=O)c1ccc(F)cc1` (stereo not drawn), the inhibition result was “inactive”. Under `Cc1c(C2(O)C(=O)Nc3ccc(F)cc32)c(=O)n(-c2ccccc2)n1C` (stereo not drawn) stands “inactive”. Regarding `Nc1ccc(N=Nc2ccccc2)c(N)n1`, the inhibition result was “inactive”. Under `Nc1nn2cc(-c3ccccc3)nc2c2ccccc12` stands “inactive”. On to `Nc1nc2ccccc2cc1-c1cccs1`, for which the inhibition result was “inactive”. Regarding `Cc1cccc(CN2C3=NCCCN3c3ccccc32)c1`, the inhibition result was “inactive”.

For `Cc1ccc(CN2C3=NCCN3c3ccccc32)cc1`, the inhibition result was “inactive”. On to `O=C(COc1ccc(Cl)cc1)N1CCCCC1`, for which the inhibition result is “inactive”. Then `O=C(CSc1ccc(Cl)cc1)c1ccco1`, with “inactive”; and `CC(C)(C)NC(=O)/C=C/c1ccc(C(F)(F)F)cc1`, with “inactive”. Consider `CC(=O)C1C(c2ccc(OC(F)F)cc2)NC(=O)NC1(O)C(F)(F)F` (stereo not drawn), for which the inhibition result is “inactive”. On to `c1ccc2c(SCc3cn4ccccc4n3)nncc2c1`, for which the inhibition result was “inactive”. Then `O=C(Cn1c(C(F)(F)F)nc2ccccc21)NCCCN1CCOCC1`, with “inactive”; and `Cc1cccc(N(C(=O)CCC(=O)Nc2ccccn2)C(C(=O)NC(C)C)c2ccc(O)cc2)c1` (stereo not drawn), with “inactive”; and `CC(C(=O)NC1CCCCC1)N1CCN(C)CC1` (stereo not drawn), with “inactive”. Under `O=C(CCS(=O)(=O)c1ccccc1)Nc1ccc2c(c1)C(=O)NC2=O` stands “inactive”. `CCCCCCNC1=NCCS1`: the inhibition entry was “inactive”.

For the compound `CC(=O)Cc1nsc(NC(=O)c2csc3c2CCCC3)n1`, the inhibition result was “inactive”.

As to `C[N+](C)(CCCCCC[N+](C)(C)CCCN1C(=O)c2cccc3cccc(c23)C1=O)CCCN1C(=O)c2cccc3cccc(c23)C1=O`, the inhibition entry is “inactive”. Under `CCn1c(=N)n(CC(=O)c2ccc(OC)cc2)c2ccccc21` stands “inactive”; under `CCOC(=O)CNC(=O)Cn1c(C)cc2ccccc2c1=O`, “inactive”; under `Cc1ccc(-n2c(=O)c3sccc3n(CC(=O)NC3CCCCC3)c2=O)cc1`, “inactive”.

Regarding `COc1ccc(/C=N/NC(=O)c2cc3c(OC)ccc(OC)c3[nH]2)cc1O`, the inhibition entry was “inactive”. Under `O=C(CSc1nnc(-c2cccnc2)n1Cc1ccco1)c1ccc2ccccc2c1` stands “inactive”; under `Cc1cc(NCCCn2ccnc2)n2ncc(-c3ccccc3)c2n1`, “inactive”.

Turning to `Cc1cc(C)nc(SCC(=O)NCc2ccco2)n1`, the inhibition result was “inactive”. Under `Cc1ccccc1Cn1c(=O)n(CCCC(=O)NCc2ccco2)c(=O)c2ccccc21` stands “inactive”; under `COc1ccccc1NC(=O)Cn1c(=O)n(CCc2c[nH]c3ccccc23)c(=O)c2cccnc21`, “inactive”; under `COc1ccc(CNCCc2c[nH]c3ccccc23)c(OC)c1C`, “inactive”.

`CCOC(=O)Cn1c(=O)oc2cc(S(=O)(=O)NCC3CCCO3)ccc21` (stereo not drawn): the inhibition result is “inactive”. Then `Cc1ccc(N2CC(C(=O)OCc3ccccc3F)CC2=O)cc1` (stereo not drawn), with “inactive”; and `C=C(C)Cn1c(SCC#N)nc2ccccc2c1=O`, with “inactive”. Then `Cc1cc(C(F)F)n2nc(C(=O)Nc3cc(C)on3)nc2n1`, with “inactive”; and `CCc1nc(C)ccc1OCC(=O)N(CC)CC`, with “inactive”. For the compound `CNS(=O)(=O)c1cccc(C(=O)OCc2cc(=O)oc3c(C)c(O)ccc23)c1`, the inhibition result was “inactive”. With `[O-][n+]1onc2c1CCc1[nH]c(-c3ccccc3)nc1-2`, the inhibition result was “inactive”. Under `CN(C)C(/C=C/Nc1ccc(F)cc1F)=C(C#N)C#N` stands “inactive”; under `CC(=O)Nc1cccc(NS(=O)(=O)Cc2ccc(Cl)cc2)c1`, “inactive”. Then `CC(=O)Nc1cccc(NC(=O)Nc2ccc(C)c(Cl)c2)c1`, with “inactive”. Then `O=C(Cn1c(=O)oc2ccccc21)N1CCN(c2ccc(N3CCOCC3)nn2)CC1`, with “inactive”.
